Experimental findings from PubChem BioAssay are described below.

Experiment [1] relates to Human papillomavirus type 1a protein E7 (residues 44-93). Briefly: HPV1a E7 fragment binders on microarrays, primary screen, biochemical, small-molecule microarray, residues 44-93, 635 nm fluorescence (AID 1108).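 Further: E7 fragment applied at 1 µg/mL in TBST for 1 h at 4 C; score combines spot fluorescence with its signal to noise ratio.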 The settings on record: small-molecule microarray binding, fluorescence 635 nm; higher = more signal.
A short description of experiment [2]: modulators of HCV replicon luciferase signal, primary screen, HCV replication inhibitor project, Huh7 cells, luciferase reporter (AID 1109).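 Further: huh7 hepatoma cells harbouring a luciferase neomycin HCV replicon reporter; luciferase luminescence as measure of HCV replicon replication; test concentration not given here.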 The settings on record: 48 h, higher = more signal. On the technique in general: In antiviral work, replicon cells carry a viral genome segment that copies itself.
Experiment [3] deals with Left-right determination factor 2 (Homo sapiens) (UniProt O00292). Put plainly: LEFTY2 binders on small-molecule microarrays, primary screen, biochemical, small-molecule microarray, 635 nm fluorescence scan (AID 1110). As to conditions: LEFTY2 binding, higher = more signal.
Left-right determination factor 2 (Homo sapiens), sequence (O00292 whole entry, looked up): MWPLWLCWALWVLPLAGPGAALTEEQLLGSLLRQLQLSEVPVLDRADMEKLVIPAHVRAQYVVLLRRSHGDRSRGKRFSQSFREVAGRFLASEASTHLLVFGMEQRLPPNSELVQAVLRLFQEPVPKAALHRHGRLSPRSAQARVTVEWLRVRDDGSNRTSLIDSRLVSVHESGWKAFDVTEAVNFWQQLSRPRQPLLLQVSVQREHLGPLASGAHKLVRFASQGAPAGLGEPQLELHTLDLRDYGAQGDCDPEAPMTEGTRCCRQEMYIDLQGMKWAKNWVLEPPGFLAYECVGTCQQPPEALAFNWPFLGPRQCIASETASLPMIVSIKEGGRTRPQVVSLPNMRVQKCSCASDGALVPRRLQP
Experiment [4] deals with Calmodulin-1 (Homo sapiens) (UniProt P0DP23). Put plainly: CALM1 binders on microarrays, EGTA buffer, profiling panel, biochemical, small-molecule microarray, Cy5-labelled CALM1 (AID 1111).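 Further: labelled calmodulin applied in Tris saline Tween buffer holding calcium plus EGTA and DTT.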 The settings on record: Cy5-CALM1 binding fluorescence, higher = more signal.
Experiment [5] has the same target. Briefly: calcium-bound CALM1 binders on microarrays, profiling panel, artefact control for SMM control-protein annotation, biochemical, small-molecule microarray, Cy5-labelled CALM1, plus calcium (AID 1112).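 Further: score merges spot fluorescence with signal to noise from triplicate slides.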 The settings on record: Cy5-CALM1 binding fluorescence, higher = more signal.
A short description of experiment [6]: small-molecule microarray binders of probe aWnt5a, primary screen, biochemical, biotinylated probe, 635/667 nm fluorescence (AID 1113).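 Further: score merges 667 nm fluorescence intensity with signal-to-noise per printed feature.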 As to conditions: higher = more signal.
Experiment [7] is described as follows: small-molecule microarray binders of probe aShh, primary screen, biochemical, biotinylated probe, 635/667 nm fluorescence (AID 1114).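 Further: probe is biotin-labelled aShh protein from a stem cell growth factor screen; measures binding of labelled protein to compounds printed on the slide; score merges feature fluorescence at 667 nm with signal-to-noise.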 The settings on record: higher = more signal.
A short description of experiment [8]: small-molecule microarray binders of probe aNog, primary screen, biochemical, biotinylated probe, 635/667 nm fluorescence (AID 1115).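 Further: probe is biotinylated aNog protein used at 0.15 µg/mL for 1 h at 4 C; z-score combines 667 nm fluorescence of each spot with its signal to noise.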 The settings on record: higher = more signal.
The target in experiment [9] is Torsin-1A-interacting protein 1 (Homo sapiens) (UniProt Q5JTV8). Put plainly: LAP1 binders from COS7 cell lysate, primary screen, small-molecule microarray, 635/667 nm fluorescence (AID 1116). As to conditions: COS7-hLAP1 lysate binding, 635 nm fluorescence, higher = more signal.
Torsin-1A-interacting protein 1 (Homo sapiens), sequence (Q5JTV8 whole entry, looked up): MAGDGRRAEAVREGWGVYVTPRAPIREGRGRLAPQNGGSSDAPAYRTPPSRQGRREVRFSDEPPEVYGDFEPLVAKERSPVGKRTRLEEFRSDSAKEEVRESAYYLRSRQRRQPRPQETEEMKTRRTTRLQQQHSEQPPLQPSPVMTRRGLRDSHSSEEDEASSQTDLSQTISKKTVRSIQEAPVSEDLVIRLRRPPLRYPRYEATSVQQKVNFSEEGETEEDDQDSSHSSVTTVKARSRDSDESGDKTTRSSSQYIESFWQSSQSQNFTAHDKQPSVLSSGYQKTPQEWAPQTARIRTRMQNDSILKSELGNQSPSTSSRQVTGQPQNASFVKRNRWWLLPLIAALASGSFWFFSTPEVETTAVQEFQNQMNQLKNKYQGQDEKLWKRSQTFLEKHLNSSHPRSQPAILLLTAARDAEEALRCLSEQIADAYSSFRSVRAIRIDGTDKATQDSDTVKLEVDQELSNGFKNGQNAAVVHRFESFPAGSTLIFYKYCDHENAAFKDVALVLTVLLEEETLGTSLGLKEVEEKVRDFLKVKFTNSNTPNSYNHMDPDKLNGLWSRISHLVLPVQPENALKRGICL
Experiment [10] deals with Alpha-bungarotoxin (Bungarus multicinctus) (UniProt P60615). Put plainly: alpha-bungarotoxin binders on microarray, profiling panel, artefact control for SMM control protein annotation, biochemical, small-molecule microarray, Alexa647 label, 635/667 nm fluorescence (AID 1117). The settings on record: alpha-BTX-A647 binding fluorescence, higher = more signal.
Alpha-bungarotoxin (Bungarus multicinctus), sequence (P60615 whole entry, looked up): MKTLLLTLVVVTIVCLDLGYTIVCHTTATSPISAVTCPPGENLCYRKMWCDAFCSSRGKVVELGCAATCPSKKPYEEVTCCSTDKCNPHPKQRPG

As for `COCCOC(=O)N1C(=O)[C@@]2(c3ccccc31)[C@H](c1ccc(OCCO)cc1)N1[C@H](c3ccccc3)[C@H](c3ccccc3)OC(=O)[C@H]1[C@@H]2C(=O)N1CCN(c2ncccn2)CC1`, the composite z-score in experiment [1] is 1.41; in experiment [3], 1.06; in experiment [4], 1.51; in experiment [5], 0.039; in experiment [6] it was -0.001; in experiment [7], -0.043. For the same compound, the values for the composite z-score in experiment [8], in [9] and in experiment [10] were 0.998, 1.5 and 1.26, respectively. The compound further came in with a z-score in experiment [2] of -1.47.

With `C=C(CCCC)/C(=C/C[C@H](OC(C)=O)c1cccc(OCCO)c1)c1cc(C(=O)OC)ccc1OC`, the composite z-score was -0.323 in experiment [1]; -0.277 in experiment [3]; -0.343 in [4]; -1.12 in experiment [5]; -0.0721 in [6]; 0.0062 in [7]. The composite z-score in experiment [8] is 0.257; in [9] it was 0.455; in [10] it was -0.0712. The compound also came in with a z-score in [2] of -1.95.

Regarding `COC(=O)[C@@]1(Cc2ccc(OC)cc2)[C@@H]2[C@@H](CC(=O)[C@H]2CC(=O)C(=O)N2CCCC2)CN1C(=O)c1ccccc1`, the composite z-score was found to be 0.43 in [1]; 0.352 in [3]; 2.05 in [4]; 1.02 in experiment [5]; 1.31 in experiment [6]; 2.68 in experiment [7]. The composite z-score came to 2.97 in experiment [8], 2.12 in [9] and 1.49 in experiment [10]. Also, in experiment [2], the z-score is -1.83.

With `COc1ccc([Si](C)(C)[C@H]2[C@H](CC(=O)N3Cc4ccccc4C[C@H]3CO)O[C@@]3(C(=O)N(Cc4cccc(N5C(=O)c6cccc7cccc5c67)c4)c4ccccc43)[C@@H]2C)cc1`, the composite z-score is 1.19 in experiment [1]; 0.633 in experiment [3]; -0.144 in experiment [4]; -0.836 in experiment [5]; -0.0316 in [6]; -0.0778 in experiment [7]. In addition, the composite z-score was 1.11 in experiment [8], 0.302 in experiment [9] and 2.33 in experiment [10]. Also, the z-score in [2] is -4.08.

Regarding `CC(C)C[C@@H]1NC(=O)C([C@@H](C)OCc2ccccc2)NC(=O)[C@@]23C(=O)N[C@@H](Cc4ccccc4)C2[C@H](C)[C@@]2(C)O[C@H]2C3/C=C/CC/C=C/CNC1=O` (stereo not given in full), the composite z-score in [1] was 1.12; in experiment [3] it was 0.458; in [4], -0.407; in experiment [5], -0.543; in experiment [6], -0.15; in [7] it was -0.0064. Also, the values for the composite z-score in experiment [8], in experiment [9] and in experiment [10] were -0.24, 0.0641 and -0.0687, respectively. In addition, the z-score in experiment [2] was -2.63.

In the case of `C=C(C(=O)CC[C@@H](OC(C)=O)c1cccc(OCCO)c1)C(C)C`, the composite z-score is 0.974 in experiment [1]; -0.865 in [3]; -0.35 in experiment [4]; -0.94 in experiment [5]; -0.0276 in experiment [6]; -0.223 in experiment [7]. Moreover, the composite z-score in experiment [8] was -0.0863; in experiment [9], 0.847; in experiment [10], 0.221. The compound further registered a z-score in experiment [2] of -3.23.

As to `CC(=O)c1ccc(C(O)C2C=CC3C(=O)N(C)C(=O)C3N2NC(=O)OC(C)(C)C)cc1` (stereo not given), the composite z-score is 0.955 in experiment [1]; 0.237 in [3]; 2.2 in [4]; 1.19 in experiment [5]; 0.0279 in experiment [6]; 0.207 in experiment [7]. Besides, the composite z-score was determined as 1.7 in experiment [8], 0.486 in [9] and 2.12 in experiment [10]. The compound also had a z-score in experiment [2] of -0.859.

For the compound `O=C(NCC(F)(F)F)[C@@H]1c2ccccc2C(=O)N(CC23CC4CC(CC(C4)C2)C3)[C@H]1c1ccc(CO)cc1`, the composite z-score in [1] is 1.02; in [3], 0.355; in experiment [4], 0.579; in experiment [5], -0.715; in [6], -0.0398; in experiment [7], 0.136. For the same compound, the composite z-score in experiment [8] is -0.222; in experiment [9], 0.613; in experiment [10] it was -0.523. The z-score in experiment [2] was -1.83.

On to `COC(=O)[C@@]1(Cc2ccccc2)[C@H]2c3cc(C(=O)N4CCCC4)n(Cc4ccc(C(F)(F)F)nc4)c3C[C@H]2CN1C(=O)c1ccccc1`, for which the composite z-score was 1.46 in experiment [1]; -0.208 in experiment [3]; 1.96 in [4]; 0.836 in experiment [5]; 0.288 in experiment [6]; 1.36 in experiment [7]. Further, the composite z-score in [8] worked out at 1.48; in [9], 0.658; in experiment [10], 1.56. The z-score in experiment [2] was -2.59.

In the case of `CCC(CC)C(O)C1C=CC2C(=O)N(C)C(=O)C2N1N1CCCCC1` (stereo not given), the composite z-score in experiment [1] was 1.43; in [3], 0.692; in experiment [4], 1.68; in [5], -0.263; in experiment [6] it was 0.0229; in [7], 0.0381. For the same compound, the composite z-score in [8] is 1.57; in [9] it was 0.103; in experiment [10] it was 1.2. Besides, the z-score in [2] was -0.481.

As for `C=CCOC(=O)[C@H]1[C@@H]2C(=O)O[C@@H](c3ccccc3)[C@@H](c3ccccc3)N2[C@@H](c2ccc(OCCOC(=O)[C@@H]3C[C@@H]4C(=O)N[C@@H](Cc5ccccc5)C(=O)N4[C@@H]3c3ccc(O)cc3)cc2)[C@]12C(=O)Nc1ccccc12`, the composite z-score in [1] is 1.35; in [3] it was 0.747; in experiment [4] it was 1.48; in experiment [5], 0.0137; in experiment [6] it was -0.124; in experiment [7], -0.232. For the same compound, the composite z-score was 0.281 in experiment [8], 0.409 in experiment [9] and 0.948 in [10]. Also, the z-score in experiment [2] is -1.85.

As to `C[N+](C)(C)CCCC[C@@H]1NC(=O)[C@H]2C[C@@H](C(=O)NCCCCCNC(=O)CS)[C@@H](c3ccc(O)cc3)N2C1=O`, the composite z-score was 0.727 in experiment [1]; 0.355 in [3]; 0.956 in experiment [4]; 0.213 in experiment [5]; 0.0101 in [6]; -0.0553 in [7]. The values for the composite z-score in experiment [8], in experiment [9] and in [10] were -0.373, 2.49 and -0.256, respectively. In addition, the z-score in experiment [2] turned out to be 0.215.

On to `CCOC(=O)C[C@H]1[C@H](OC(=O)Cc2ccc3c(c2)OCO3)[C@@H](NC(=O)c2ccccc2)c2cc(OCCCO)ccc2N1C(=O)Cc1ccc(OC)cc1`, for which the composite z-score was 0.334 in experiment [1]; -0.113 in experiment [3]; 1.04 in [4]; 0.188 in experiment [5]; -0.0545 in experiment [6]; -0.0626 in [7]. The composite z-score in experiment [8] was -0.196; in [9], 0.435; in experiment [10], 0.774. Also, the z-score in experiment [2] was -1.53.

Regarding `O=C1O[C@H](c2ccccc2)[C@H](c2ccccc2)N2[C@H]1[C@@H](C(=O)NC[C@H](O)c1ccccc1)[C@]1(C(=O)Nc3ccc(C#CCCO)cc31)[C@H]2c1ccccc1OCCO`, the composite z-score in experiment [1] is 1.4; in experiment [3] it was -0.66; in experiment [4], 0.548; in experiment [5] it was -0.0628; in experiment [6] it was -0.147; in experiment [7], 0.149. The composite z-score in experiment [8] was -0.0503; in [9], 1.35; in experiment [10] it was 2.1. Also, the z-score in [2] is -1.47.

Consider `CCOC(=O)C[C@H]1[C@H](OC(=O)c2cc3ccccc3oc2=O)[C@@H](NC(=O)C2CCCCC2)c2cc(OCCCO)ccc2N1C(=O)Cc1ccc(OC)cc1`, for which the composite z-score in experiment [1] is 0.612; in experiment [3] it was 0.304; in [4], 0.126; in experiment [5] it was -0.182; in experiment [6] it was 0.0633; in [7], 0.42. Further, the composite z-score in experiment [8] was determined as 0.23; in experiment [9], 0.404; in experiment [10] it was 0.25. The same compound yielded a z-score in [2] of -0.938.

Turning to `COCCOC(=O)N1C(=O)[C@@]2(c3cc(C#CCC(C(=O)OC)C(=O)OC)ccc31)[C@H](c1ccc(OCCO)cc1)N1[C@H](c3ccccc3)[C@H](c3ccccc3)OC(=O)[C@H]1[C@@H]2C(=O)N1CCCCCCC1`, the composite z-score in [1] was 1.21; in experiment [3] it was 1.13; in [4], 2.57; in [5] it was 1.53; in experiment [6], 0.816; in experiment [7], 2.6. The composite z-score was found to be 3.08 in [8], 3.22 in [9] and 2.32 in [10]. The same compound gave a z-score in [2] of -0.735.

Take `COCCOC(=O)N1C(=O)[C@@]2(c3cc(C#CC4(O)CCCCCC4)ccc31)[C@H](C(=O)N1CCc3cc(OC)c(OC)cc3C1)[C@H]1C(=O)O[C@H](c3ccccc3)[C@H](c3ccccc3)N1[C@@H]2c1ccc(O)cc1`: the composite z-score in experiment [1] was 1.02; in experiment [3] it was 0.729; in [4] it was 0.621; in experiment [5], -0.394; in experiment [6], -0.0512; in [7], 0.191. For the same compound, the figures for the composite z-score in experiment [8], in experiment [9] and in [10] were -0.411, 1.12 and 1.17, respectively. The compound further had a z-score in [2] of -1.01.
